Measurements taken from the supplement of paper PMC9262897, “Low-cost anti-mycobacterial drug discovery using engineered E. coli” (Nature Communications, 2022).
± gives the standard deviation of the averaged measurements.

Tested on: E. coli TESEC Mtb Alr
Experiment: growth (OD600 after 10 h); higher = more growth (less inhibition)
Details: compound 0.1 mM
Description: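 TESEC Mtb Alr E. coli, or the Alr+ wild-type control, in 384-well plates with Prestwick library compounds at 0.1 mM and 1% DMSO, across arabinose induction levels of 1E3 to 1E7 nM. Growth is read as OD600 after 10 h at 37 °C in triplicate biological replicates.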

[1] = arabinose 1000 nM, raw OD600 reference: median of DMSO wells 0.294, cell-free background 0.041
[2] = arabinose 10000 nM, raw OD600 reference: median of DMSO wells 0.264, cell-free background 0.041
[3] = arabinose 100000 nM, raw OD600 reference: median of DMSO wells 0.201, cell-free background 0.041
[4] = arabinose 1000000 nM, raw OD600 reference: median of DMSO wells 0.193, cell-free background 0.041
[5] = arabinose 10000000 nM, raw OD600 reference: median of DMSO wells 0.146, cell-free background 0.041

SMILES | growth [1] | growth [2] | growth [3] | growth [4] | growth [5]
Nc1nc(=O)c2nc(CNc3ccc(C(=O)N[C@@H](CCC(=O)O)C(=O)O)cc3)cnc2[nH]1 [Folic acid] | 0.306 ± 0.0062 | 0.239 ± 0.0047 | 0.244 ± 0.028 | 0.149 ± 0.0059 | 0.1653 ± 0.0014
CCCc1nc2c(C)cc(-c3nc4ccccc4n3C)cc2n1Cc1ccc(-c2ccccc2C(=O)O)cc1 [Telmisartan] | 0.271 ± 0.02 | 0.291 ± 0.011 | 0.19 ± 0.016 | 0.228 ± 0.0023 | 0.156 ± 0.0075
Cn1c(=O)c2[nH]cnc2n(C)c1=O [Aminophylline] | 0.292 ± 0.012 | 0.262 ± 0.0083 | 0.196 ± 0.0098 | 0.195 ± 0.0022 | 0.134 ± 0.0058
Cc1ccc(S(=O)(=O)NC(=O)NN2CCCCCC2)cc1 [Tolazamide] | 0.293 ± 0.0069 | 0.281 ± 0.005 | 0.249 ± 0.0083 | 0.186 ± 0.012 | 0.17 ± 0.0032
CCn1cc(C(=O)O)c(=O)c2cnc(N3CCCC3)nc21 [Piromidic acid] | 0.314 ± 0.026 | 0.267 ± 0.0056 | 0.161 ± 0.019 | 0.182 ± 0.0092 | 0.145 ± 0.0049
CC[N+](CC)(CC)CCOc1cccc(OCC[N+](CC)(CC)CC)c1OCC[N+](CC)(CC)CC [Gallamine triethiodide] | 0.308 ± 0.014 | 0.2806 ± 0.0014 | 0.233 ± 0.017 | 0.191 ± 0.0068 | 0.1674 ± 0.00091
CC(C)NCC(O)COc1cccc2[nH]ccc12 (stereo not given) [Pindolol] | 0.286 ± 0.024 | 0.271 ± 0.014 | 0.203 ± 0.0064 | 0.179 ± 0.0088 | 0.142 ± 0.00072
CN(N=O)C(=O)N[C@H]1C(O)O[C@H](CO)[C@@H](O)[C@@H]1O (mixture of isomers) [Streptozotocin] | 0.259 ± 0.028 | 0.2526 ± 0.0016 | 0.147 ± 0.0062 | 0.14 ± 0.0077 | 0.0717 ± 0.0018
